This passage reports Potency and outcome results from PubChem BioAssay (Tox21).

The target of test [1] is Aryl hydrocarbon receptor (Homo sapiens) (UniProt P35869). The test can be described thus: qHTS assay to identify small molecule that activate the aryl hydrocarbon receptor (AhR) signaling pathway (AID 743085). Further: nearly all actives have a fitted effect of over 15% in size. Further: potency means the concentration at half of the fitted maximal effect.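 On activation: HG2L7.5c1 human HepG2 liver cells with stably integrated DRE-driven firefly reporter; series mostly up to about 70 µM.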 The essentials:
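Steps: seed HepG2-AhR-luc cells; allow 5 h at 37C; pin-transfer test compound or vehicle; incubate 24 h at 37C; add viability dye (30 min, 37C) and read fluorescence; add luciferase substrate (30 min, RT) and read luminescence.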
For orientation: In qHTS, concentration-response curves come from the screen itself.

The nature of test [2]: qHTS assay to identify small molecule that activate the aryl hydrocarbon receptor (AhR) signaling pathway - cell viability counter screen (AID 743086).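 Further: HepG2 liver cells carrying the AhR DRE luciferase reporter; series mostly up to about 70 µM; nearly all actives have a fitted effect of over 45% in size.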 The essentials:
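HepG2-AhR-luc (HG2L7.5c1) cells, 4000/well, treated 24 h at 37 C with compound; viability measured as CellTiter-Fluor fluorescence after 30 min in the same wells as the luciferase read.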

Test [3] concerns the target Peroxisome proliferator-activated receptor gamma (Homo sapiens) (UniProt P37231). The test is described as follows: qHTS assay to identify small molecule agonists of the peroxisome proliferator-activated receptor gamma (PPARg) signaling pathway (AID 743094; active means well fitted activation curve with a large enough effect in the signal ratio in the repeat runs, not every such curve was filed as active; the % refers to the signal ratio). Summed up: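 Following 5 h plating at 37C, PPARg-bla HEK293H cells receive compound or DMSO for 17 h; fluorescence intensity is recorded after LiveBLAzer B/G loading for 1 h at room temperature.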

Test [4] has the same target. The test is described as follows: qHTS assay to identify small molecule antagonists of the peroxisome proliferator-activated receptor gamma (PPARg) signaling pathway (AID 743191; calls by dose curve; further: series mostly up to about 63 µM; nearly all actives have a fitted effect of over 30% in size). The essentials: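 GeneBLAzer PPARg UAS-bla HEK293H cells, 5 h post-plating, exposed to compounds 17 h at 37C. LiveBLAzer B/G FRET substrate added for 1 h at room temperature; beta-lactamase reporter read by fluorescence intensity.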

Test [5] in a line: qHTS assay to identify small molecule antagonists of the peroxisome proliferator-activated receptor gamma (PPARg) signaling pathway - cell viability counter screen (AID 743194). Further: nearly all actives have a fitted effect of over 55% in size. The settings on record: Potency: co-treated with 50 nM rosiglitazone. The essentials: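 Cytotoxicity counter screen in PPARg-bla HEK293H cells, same wells as reporter assay. Compounds plus 50 nM rosiglitazone (final) for 17 h at 37 C, then viability read by CellTiter-Glo luminescence.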

The nature of test [6]: qHTS assay for small molecule agonists of the antioxidant response element (ARE) signaling pathway (AID 743202; active means well fitted activation curve with a large enough effect in the signal ratio in the repeat runs, not every such curve was filed as active; the % refers to the signal ratio). The essentials:
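Agonist mode reporter screen: HepG2 cells with ARE-controlled beta-lactamase are incubated with test compounds for 16 h at 37 C, and beta-lactamase activity is measured as fluorescence of cleaved B/G FRET substrate.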

Test [7] can be described thus: qHTS assay for small molecule agonists of the antioxidant response element (ARE) signaling pathway - cell viability counter screen (AID 743203; calls by dose curve; further: nearly all actives have a fitted effect of over 55% in size). Summed up:
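Compounds in DMSO were pinned onto ARE-bla HepG2 cells plated 5 hrs earlier at 2,000 cells/well. Sixteen hours later at 37C/5% CO2, CellTiter-Glo was added and luminescence measured after 30 min at room temperature.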

Test [8] in a line: qHTS assay for small molecule activators of the heat shock response signaling pathway - cell viability counter screen (AID 743209). Further: nearly all actives have a fitted effect of over 50% in size. Summed up:
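Counter screen for cytotoxicity in HeLa HSE-bla reporter cells. Treatment was 5 h at 37 C; viability was detected by luminescent ATP assay (CellTiter-Glo) in the same wells as the beta-lactamase read.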

A short description of test [9]: qHTS assay for small molecule activators of the heat shock response signaling pathway (AID 743210; active means well fitted activation curve with a large enough effect in the signal ratio in the repeat runs, with a control signal flat, not every such curve was filed as active; the % refers to the signal ratio;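 further: HeLa cells with beta-lactamase reporter driven by heat shock elements; series mostly up to about 63 µM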). The essentials: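 Quantitative high-throughput format using an engineered HeLa line in which heat shock response elements drive beta-lactamase; after 5 h with compound, cells received a B/G FRET substrate and fluorescence was read.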
A short description of test [10]: qHTS assay to identify small molecule agonists of the peroxisome proliferator-activated receptor delta (PPARd) signaling pathway - cell viability counter screen (AID 743211). Further: nearly all actives have a fitted effect of over 55% in size. Summed up: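 Viability of GeneBLAzer PPARd UAS-bla HEK293H cells was assessed after 17 h compound incubation at 37C, using CellTiter-Glo reagent added after the reporter read and luminescence recorded 30 min later.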

Test [11] deals with Peroxisome proliferator-activated receptor delta (Homo sapiens) (UniProt Q03181). The test can be described thus: qHTS assay to identify small molecule agonists of the peroxisome proliferator-activated receptor delta (PPARd) signaling pathway (AID 743212; calls by dose curve). The essentials: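 Quantitative high-throughput agonist screen in a HEK293H beta-lactamase reporter line under UAS control. Compounds in DMSO, at 37 C. Fluorescence read after 2 h with FRET substrate at room temperature.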

Test [12] is described as follows: qHTS assay to identify small molecule antagonists of the peroxisome proliferator-activated receptor delta (PPARd) signaling pathway - cell viability counter screen (AID 743213). Further: nearly all actives have a fitted effect of over 50% in size. Summed up:
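In this counter screen, HEK293H cells carrying a UAS-beta-lactamase reporter are co-treated with test compounds and 300 nM L165041 (final) for 17 h at 37 C; cell viability is quantified by CellTiter-Glo luminescence.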

For test [13], the target named is Bile acid receptor (Homo sapiens) (UniProt Q96RI1). The test can be described thus: qHTS assay to identify small molecule antagonists of the farnesoid-X-receptor (FXR) signaling pathway (AID 743217; active means well fitted inhibition curve with a large enough effect in the signal ratio in the repeat runs, not every such curve was filed as active; the % refers to the signal ratio). Summed up:
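In this cell-based antagonist screen, inhibition of CDCA-driven (50 uM final) UAS-beta-lactamase expression in HEK 293T cells was measured by FRET fluorescence following 16 h compound exposure at 37 °C.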

Test [14] is described as follows: qHTS assay to identify small molecule agonists of the farnesoid-X-receptor (FXR) signaling pathway - cell viability counter screen (AID 743218). Further: nearly all actives have a fitted effect of over 45% in size. The essentials:
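After 16 h at 37 C with test compounds, FXR-bla HEK 293T cells were given LiveBLAzer B/G substrate for 2 h at RT and then CellTiter-Glo; luminescence was taken after 30 min.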

Test [15] deals with Bile acid receptor (Homo sapiens) (UniProt Q96RI1). The test can be described thus: qHTS assay to identify small molecule agonists of the farnesoid-X-receptor (FXR) signaling pathway (AID 743220; active means well fitted activation curve with a large enough effect in the signal ratio in the repeat runs, not every such curve was filed as active; the % refers to the signal ratio). Summed up:
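Beta-lactamase reporter under UAS control in GeneBLAzer FXR HEK 293T cells (5000/well) measured with LiveBLAzer FRET substrate after 2 h at room temperature. Compound exposure lasted 16 h at 37C.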

The nature of test [16]: qHTS assay to identify small molecule antagonists of the farnesoid-X-receptor (FXR) signaling pathway - cell viability counter screen (AID 743221; active means well fitted cell-killing curve with a large enough effect in the repeat runs, not every such curve was filed as active; further: nearly all actives have a fitted effect of over 50% in size). The essentials: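 Quantitative HTS of the Tox21 10K library run in parallel with the beta-lactamase reporter read. HEK 293T cells carrying a UAS-driven bla reporter got compound and 50 uM CDCA (final) for 16 h; ATP-based luminescence followed.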

Test [17] has as its target Vitamin D3 receptor (Homo sapiens) (UniProt P11473). The test is described as follows: qHTS assay to identify small molecule agonists of the vitamin D receptor (VDR) signaling pathway (AID 743222; calls by dose curve). The essentials: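 VDR-bla cells were seeded, left 4 h, treated with compounds in DMSO for 16 h, incubated 2 h at RT with B/G FRET substrate, and read for fluorescence.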
Test [18] is described as follows: qHTS assay to identify small molecule agonists of the vitamin D receptor (VDR) signaling pathway - cell viability counter screen (AID 743224). Further: series mostly up to about 63 µM; nearly all actives have a fitted effect of over 50% in size. Summed up: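 Here cell health was gauged by luminescent ATP detection (CellTiter-Glo, 30 min RT) in VDR-bla cells that had been incubated with test compounds for 16 h at 37C and 5% CO2.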
Test [19] concerns the target Peroxisome proliferator-activated receptor delta (Homo sapiens) (UniProt Q03181). The test can be described thus: qHTS assay to identify small molecule antagonists of the peroxisome proliferator-activated receptor delta (PPARd) signaling pathway (AID 743215; active means well fitted inhibition curve with a large enough effect in the signal ratio in the repeat runs, not every such curve was filed as active; the % refers to the signal ratio;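 further: cells stimulated with agonist L165041 at 300 nM final during compound exposure; series mostly up to about 62 µM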). The essentials: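 With L165041 present at 300 nM final, compounds were incubated 17 h at 37 C on PPARd UAS-bla HEK293H cells. A FRET-based beta-lactamase substrate was then applied for 2 h at room temperature and fluorescence intensity recorded.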

Test [20] addresses Vitamin D3 receptor (Homo sapiens) (UniProt P11473). The test can be described thus: qHTS assay to identify small molecule antagonists of the vitamin D receptor (VDR) signaling pathway (AID 743223; active means well fitted inhibition curve with a large enough effect in the signal ratio in the repeat runs, not every such curve was filed as active; the % refers to the signal ratio). Summed up: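 Fluorescence from LiveBLAzer B/G FRET substrate, read after 2 h at room temperature, reflects beta-lactamase reporter activity in VDR-bla cells treated 16 h at 37C with compounds and agonist 1alpha,25-dihydroxyvitamin D3 (3 nM final).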

Results filed as inconclusive are left out. Activity calls are given as the source filed them. Unless noted, the call rests on the fitted dose curve; in most records, active means well fitted curve in the direction sought with a large enough effect in the repeat runs; inconclusive means weak or mixed curves; inactive means no such curve, though single readings can be large; an effect the other way counts as inactive or inconclusive.

Sequence of Vitamin D3 receptor (Homo sapiens) (P11473 whole entry, looked up): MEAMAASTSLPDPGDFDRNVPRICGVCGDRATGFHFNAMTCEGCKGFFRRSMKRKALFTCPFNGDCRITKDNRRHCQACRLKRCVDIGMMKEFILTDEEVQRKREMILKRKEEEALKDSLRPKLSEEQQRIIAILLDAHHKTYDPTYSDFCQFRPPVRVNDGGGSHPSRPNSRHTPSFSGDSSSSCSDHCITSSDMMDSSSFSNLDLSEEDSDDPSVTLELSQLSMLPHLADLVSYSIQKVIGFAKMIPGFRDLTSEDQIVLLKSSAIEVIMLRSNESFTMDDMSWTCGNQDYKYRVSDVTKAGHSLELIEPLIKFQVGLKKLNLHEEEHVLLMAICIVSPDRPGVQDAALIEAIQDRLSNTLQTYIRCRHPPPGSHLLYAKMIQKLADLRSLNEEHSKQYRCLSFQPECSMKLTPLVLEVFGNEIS
Sequence of Peroxisome proliferator-activated receptor gamma (Homo sapiens) (P37231 whole entry, looked up): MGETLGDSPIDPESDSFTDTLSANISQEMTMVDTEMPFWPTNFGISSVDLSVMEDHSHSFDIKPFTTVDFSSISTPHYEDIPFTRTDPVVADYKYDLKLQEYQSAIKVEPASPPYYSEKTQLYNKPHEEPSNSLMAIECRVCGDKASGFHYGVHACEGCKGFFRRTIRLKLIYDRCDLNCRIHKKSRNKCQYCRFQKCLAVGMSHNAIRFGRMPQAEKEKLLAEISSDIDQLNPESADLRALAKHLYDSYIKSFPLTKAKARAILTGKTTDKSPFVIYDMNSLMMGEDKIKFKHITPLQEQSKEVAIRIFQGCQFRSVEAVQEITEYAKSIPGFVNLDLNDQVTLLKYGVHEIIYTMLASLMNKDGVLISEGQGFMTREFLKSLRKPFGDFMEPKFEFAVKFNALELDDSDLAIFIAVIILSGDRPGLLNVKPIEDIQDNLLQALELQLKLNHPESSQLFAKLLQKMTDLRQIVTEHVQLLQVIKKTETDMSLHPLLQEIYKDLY
Sequence of Bile acid receptor (Homo sapiens) (Q96RI1 whole entry, looked up): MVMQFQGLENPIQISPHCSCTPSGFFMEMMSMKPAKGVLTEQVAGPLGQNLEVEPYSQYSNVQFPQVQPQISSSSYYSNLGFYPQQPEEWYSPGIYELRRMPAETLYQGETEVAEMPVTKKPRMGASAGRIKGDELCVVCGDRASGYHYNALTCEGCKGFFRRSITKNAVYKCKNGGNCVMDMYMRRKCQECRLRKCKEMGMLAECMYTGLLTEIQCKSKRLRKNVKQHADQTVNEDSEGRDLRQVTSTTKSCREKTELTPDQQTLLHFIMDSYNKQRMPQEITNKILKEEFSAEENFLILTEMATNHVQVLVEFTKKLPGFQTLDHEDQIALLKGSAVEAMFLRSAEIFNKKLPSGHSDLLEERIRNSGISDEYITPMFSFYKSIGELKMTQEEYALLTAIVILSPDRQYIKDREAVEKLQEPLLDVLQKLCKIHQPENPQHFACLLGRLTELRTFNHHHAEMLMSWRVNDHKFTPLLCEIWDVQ
Sequence of Aryl hydrocarbon receptor (Homo sapiens) (P35869 whole entry, looked up): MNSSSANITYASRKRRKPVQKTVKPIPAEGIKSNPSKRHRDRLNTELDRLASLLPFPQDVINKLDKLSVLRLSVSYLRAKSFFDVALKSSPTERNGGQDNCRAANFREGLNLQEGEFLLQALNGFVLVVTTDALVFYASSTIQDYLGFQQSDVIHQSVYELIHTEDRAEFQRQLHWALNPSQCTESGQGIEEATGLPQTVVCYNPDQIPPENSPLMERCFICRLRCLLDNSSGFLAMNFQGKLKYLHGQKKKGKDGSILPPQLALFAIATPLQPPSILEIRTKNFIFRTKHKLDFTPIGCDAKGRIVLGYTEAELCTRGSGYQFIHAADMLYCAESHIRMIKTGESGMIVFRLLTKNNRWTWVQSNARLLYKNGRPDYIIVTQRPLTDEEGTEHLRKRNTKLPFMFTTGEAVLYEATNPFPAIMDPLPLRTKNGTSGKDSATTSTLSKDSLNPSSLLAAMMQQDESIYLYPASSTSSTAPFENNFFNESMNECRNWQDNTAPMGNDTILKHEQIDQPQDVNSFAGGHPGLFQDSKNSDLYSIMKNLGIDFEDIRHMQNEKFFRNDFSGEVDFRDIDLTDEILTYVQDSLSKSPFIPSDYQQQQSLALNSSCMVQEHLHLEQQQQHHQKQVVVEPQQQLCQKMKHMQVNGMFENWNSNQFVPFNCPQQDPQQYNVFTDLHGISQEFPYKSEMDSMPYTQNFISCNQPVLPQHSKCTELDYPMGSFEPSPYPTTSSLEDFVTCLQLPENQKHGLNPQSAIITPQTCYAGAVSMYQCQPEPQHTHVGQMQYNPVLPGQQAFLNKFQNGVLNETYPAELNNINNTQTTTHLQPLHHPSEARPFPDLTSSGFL
Sequence of Peroxisome proliferator-activated receptor delta (Homo sapiens) (Q03181 whole entry, looked up): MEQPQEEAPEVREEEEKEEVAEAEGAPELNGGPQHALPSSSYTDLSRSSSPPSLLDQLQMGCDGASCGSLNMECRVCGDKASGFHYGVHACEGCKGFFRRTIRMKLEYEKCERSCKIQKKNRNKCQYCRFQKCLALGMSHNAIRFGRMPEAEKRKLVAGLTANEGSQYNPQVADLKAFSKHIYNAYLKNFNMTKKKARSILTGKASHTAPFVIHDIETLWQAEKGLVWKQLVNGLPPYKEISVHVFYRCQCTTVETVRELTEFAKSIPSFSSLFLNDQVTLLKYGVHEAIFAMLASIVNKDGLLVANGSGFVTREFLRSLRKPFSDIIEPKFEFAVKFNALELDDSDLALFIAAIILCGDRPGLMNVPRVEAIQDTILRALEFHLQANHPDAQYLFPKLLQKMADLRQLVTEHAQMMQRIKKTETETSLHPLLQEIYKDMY

Consider `Nc1ccccc1Cl`, for which the Potency result in [1], in test [4], in test [5], in [6], in test [7] and in test [8] was “inactive” throughout. Also, the Potency result in test [10], in [13], in [14] and in [18] was “inactive” each time. The result in test [2], in [3], in test [9], in test [11], in test [12] and in test [15] was inactive. The call in [16] and in test [17] was inactive.
Consider `CNC(=O)N(C)c1nc2ccccc2s1`, for which the Potency in test [1] was 27.3 µM (active). Further, the outcome in [2], in [3], in test [9], in [11], in test [12] and in test [19] was inactive. For the same compound, the compound was called inactive in test [15], in test [16] and in test [17]. In addition, the Potency entry in test [4], in [5], in test [7], in [8], in test [10] and in [13] was “inactive” in each case. For the same compound, the Potency result in test [14] and in test [18] was “inactive” each time.
With `CCCCN(CCCCO)N=O`, the Potency entry in test [1], in [4], in test [5], in test [6], in test [8] and in test [10] was “inactive” throughout. In addition, the Potency entry in test [14] and in test [18] was “inactive” each time. Further, the compound was called inactive in test [2], in test [3], in [9], in test [11], in [12] and in test [16]. Moreover, the compound was classed as inactive in test [17] and in test [20].
`O=NN1CCCCC1`: the Potency entry in test [1], in test [4], in test [5], in test [6], in [7] and in [8] was “inactive” in each case. For the same compound, the Potency entry in test [10], in test [14] and in test [18] was “inactive” throughout. In addition, the compound was classed as inactive in [2], in test [3], in [9], in [12], in test [19] and in test [16]. Moreover, in test [20], the compound was classed as inactive.
`CN(C)CCc1ccc(O)cc1`: the Potency entry in test [1], in test [4], in test [5], in test [6], in test [7] and in test [8] was “inactive” in each case. Further, the Potency entry in [10], in [13] and in test [18] was “inactive” in each case. Moreover, the compound was classed as inactive in [2], in test [3], in test [9], in test [12], in [15] and in test [16]. In addition, in test [17], the result was inactive.
Take `N#CCCC#N`: the Potency entry in test [1], in [4], in test [5], in test [7], in test [8] and in test [10] was “inactive” throughout. The Potency result in [13], in test [14] and in [18] was “inactive” in each case. Also, the result in [2], in [3], in [9], in test [11], in [12] and in [19] was inactive. Also, the call in test [15], in [16], in test [17] and in test [20] was inactive.
With `CC1(C)CON(Cc2ccccc2Cl)C1=O`, the Potency result in test [1], in test [4], in test [5], in test [7], in test [8] and in test [10] was “inactive” throughout. Moreover, the Potency result in test [14] was “inactive”. Besides, the result in test [2], in test [3], in test [9], in test [12], in test [19] and in test [16] was inactive. Moreover, the call in test [17] and in test [20] was inactive.
Consider `CC(=O)[C@H]1CC[C@H]2[C@@H]3CC[C@H]4C[C@H](O)CC[C@]4(C)[C@H]3C(=O)C[C@]12C`, for which the Potency entry in test [1], in [4], in [5], in [7], in [8] and in [10] was “inactive” each time. Besides, the Potency entry in test [13], in test [14] and in test [18] was “inactive” each time. Further, the compound was classed as inactive in test [2], in [3], in [9], in [11], in test [12] and in [15]. Also, the compound was called inactive in [16] and in test [17].
